Compounds without any hit were thinned out: in the full panel of roughly 83,000, 20% have a hit.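 Single-concentration screen, 48 h exposure, 96-well plates. Endpoint: percent growth. Below 10 = active.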 Unmarked numbers belong to inactive results. Activity calls are given as the source filed them.

For eight compounds, growth results are on record in PubChem BioAssay (NCI).

Among the test systems are HCT-15 colon; HT29 colon; SNB-75 CNS; SNB-19 CNS; U251 CNS; PC-3 prostate; SK-MEL-5 melanoma; UACC-62 melanoma; LOX IMVI melanoma; SK-MEL-28 melanoma; SK-MEL-2 melanoma; EKVX NSCLC; SN12C renal; UO-31 renal; TK-10 renal; ACHN renal; CAKI-1 renal; A498 renal; CCRF-CEM leukemia; MOLT-4 leukemia.
What all share (assay): NCI-60 one-dose screen, 48 h (100 = growth as untreated, 0 = no growth, -100 = all killed)
What all share (settings): 10 µM

As for `Cc1ccc(/C=C/C(=O)c2ccc(S(=O)(=O)NCCNc3nc(Nc4ccc(F)cc4)nc(N(C)C)n3)cc2)cc1`, the growth in the test on HCT-15 colon was -46.4% (active); in the test on HT29 colon it was -55.6% (active); in the test on SNB-75 CNS, 81.3%; with SNB-19 CNS, 44.7%; in the test with U251 CNS, -57.3% (active); with PC-3 prostate, 12.3%. Further, the growth was 29.4% in the test with SK-MEL-5 melanoma; 32.5% in the test on UACC-62 melanoma; -100% (active) in the test with LOX IMVI melanoma; 40.5% with SK-MEL-28 melanoma; 84.5% in the test on SK-MEL-2 melanoma; 30.7% with EKVX NSCLC. Besides, the growth in the test on SN12C renal was -83.9% (active); with UO-31 renal, 36.8%; in the test on TK-10 renal it was 100%; in the test with ACHN renal, 11.9%; in the test on CAKI-1 renal, 29.3%; in the test on A498 renal, 37.3%. In addition, the growth in the test with CCRF-CEM leukemia was 17.6%; with MOLT-4 leukemia, 10.1%.
Turning to `CC1=C(c2cc(-c3ccc(Cl)cc3)c(C#N)c(N)n2)C(c2ccccc2)NC(=S)N1` (stereo not given), the growth is 10.9% in the test with HCT-15 colon; 24.7% in the test on HT29 colon; 36.5% with SNB-75 CNS; 75.4% with SNB-19 CNS; 38.8% in the test with U251 CNS; 49.8% with PC-3 prostate. Further, the growth with SK-MEL-5 melanoma was 58.1%; in the test on UACC-62 melanoma, 62.7%; with LOX IMVI melanoma it was -49.2% (active); with SK-MEL-28 melanoma, 57.7%; in the test with SK-MEL-2 melanoma, 98.6%; in the test on EKVX NSCLC, 98.6%. The growth in the test with SN12C renal is 62.2%; with UO-31 renal, 63.5%; with TK-10 renal, 114%; in the test on ACHN renal it was 19.6%; in the test on CAKI-1 renal it was 72.3%; in the test with A498 renal, 137%. The growth is 7.65% (active) with CCRF-CEM leukemia and 6.11% (active) in the test with MOLT-4 leukemia.
`N#C/C(=C\c1ccc(N(c2ccccc2)c2ccccc2)cc1)C(N)=O`: the growth is 65.1% in the test on HCT-15 colon; 30.5% with HT29 colon; 95.4% in the test on SNB-75 CNS; 77% with SNB-19 CNS; 32.5% with U251 CNS; 61% with PC-3 prostate. The growth in the test with SK-MEL-5 melanoma was 31.2%; with UACC-62 melanoma, -47.3% (active); with LOX IMVI melanoma, 79%; in the test on SK-MEL-28 melanoma, 104%; in the test on SK-MEL-2 melanoma, 23.5%; in the test on EKVX NSCLC, 90.2%. In addition, the growth in the test with SN12C renal is 90.5%; in the test with UO-31 renal, 49.9%; in the test on TK-10 renal, -37.7% (active); in the test on ACHN renal it was 88%; in the test on CAKI-1 renal, -24% (active); in the test on A498 renal it was -99.8% (active). The growth in the test with CCRF-CEM leukemia was 59.9%; in the test with MOLT-4 leukemia it was 56%.
For the compound `CCCn1c(=O)c2[nH]c(-c3ccc(OCc4nc5ccc(C#N)cc5[nH]4)cc3)nc2n(CCC)c1=O`, the growth in the test with HCT-15 colon is 84.7%; in the test on HT29 colon, 88.5%; in the test on SNB-75 CNS, 84.9%; with SNB-19 CNS, 80.8%; with U251 CNS, 70.6%; in the test with PC-3 prostate, 55.4%. The growth with SK-MEL-5 melanoma was 83.4%; in the test on UACC-62 melanoma it was 49.2%; with LOX IMVI melanoma, 46.5%; in the test with SK-MEL-28 melanoma, 90.8%; with SK-MEL-2 melanoma, 96.8%; in the test with EKVX NSCLC, 80.6%. The growth was 76.5% in the test on SN12C renal; 67.8% in the test on UO-31 renal; 107% in the test on TK-10 renal; 70.4% in the test on ACHN renal; 89.6% in the test on CAKI-1 renal; 79.1% with A498 renal. In addition, the growth in the test on CCRF-CEM leukemia was 83.6%; in the test on MOLT-4 leukemia, 75.6%.
As to `COC[C@@H](CC(C)C)N=C1N/C(=C\c2ccc3ncsc3c2)C(=O)N1C`, the growth with HCT-15 colon is 2.01% (active); with HT29 colon, 6.85% (active); in the test on SNB-75 CNS, 27.5%; in the test on SNB-19 CNS, 14.6%; in the test with U251 CNS it was 15.4%; in the test on PC-3 prostate, 23.6%. In addition, the growth in the test with SK-MEL-5 melanoma was -57.3% (active); in the test on UACC-62 melanoma it was -64.9% (active); with LOX IMVI melanoma it was -51.2% (active); in the test on SK-MEL-28 melanoma, -1.69% (active); in the test with SK-MEL-2 melanoma, -82.2% (active); with EKVX NSCLC, 15%. Further, the growth in the test on SN12C renal is 9.83% (active); with UO-31 renal it was -19.4% (active); in the test on TK-10 renal it was 27.4%; in the test on ACHN renal, -1.55% (active); in the test on CAKI-1 renal, 2.83% (active); in the test on A498 renal, -15.4% (active). Moreover, the figures for the growth in the test on CCRF-CEM leukemia and in the test with MOLT-4 leukemia were 7.03% (active) and 9.06% (active), respectively.
With `COc1ccc2c(c1)N=C(C(=O)O)/C2=C/c1sc(Nc2ccc(O)cc2)nc1O`, the growth is 53.9% with HCT-15 colon; 95.9% with HT29 colon; 67.2% in the test with SNB-75 CNS; 70.1% in the test with SNB-19 CNS; 67.7% with U251 CNS; 76% with PC-3 prostate. Besides, the growth was 83% with SK-MEL-5 melanoma; 42.9% in the test on UACC-62 melanoma; 49.2% with LOX IMVI melanoma; 80.5% with SK-MEL-28 melanoma; 81.6% with SK-MEL-2 melanoma; 75.1% in the test on EKVX NSCLC. Besides, the growth is 80.9% in the test with SN12C renal; 49.4% with UO-31 renal; 99.2% in the test with TK-10 renal; 82.2% in the test on ACHN renal; 92.1% in the test on CAKI-1 renal; 98.2% in the test on A498 renal. The growth with CCRF-CEM leukemia is 44.3%; with MOLT-4 leukemia, 43%.
As for `O=C(c1ccc(Cl)cc1)C1[C@H](c2ccccc2Br)[C@@H](c2ccccc2)NC12C(=O)Nc1ccccc12` (stereo not given in full), the growth in the test with HCT-15 colon was 12%; in the test with HT29 colon it was -16% (active); in the test with SNB-75 CNS it was 33.1%; in the test with SNB-19 CNS it was 31.6%; in the test on U251 CNS it was 21.5%; in the test with PC-3 prostate, 17.3%. Besides, the growth in the test on SK-MEL-5 melanoma was -15.9% (active); in the test on UACC-62 melanoma, 7.38% (active); in the test on LOX IMVI melanoma, -69.1% (active); in the test on SK-MEL-28 melanoma, 44.8%; in the test with SK-MEL-2 melanoma, 2.05% (active); in the test with EKVX NSCLC, 14%. For the same compound, the growth was -54.2% (active) in the test on SN12C renal; 13.1% in the test with UO-31 renal; 55.7% in the test with TK-10 renal; 11.1% with ACHN renal; 14.8% in the test on CAKI-1 renal; 55.5% with A498 renal. Moreover, the results for the growth in the test on CCRF-CEM leukemia and in the test with MOLT-4 leukemia were 7.61% (active) and 2.61% (active), respectively.
Regarding `CO[C@H]1CSS[C@@H]1Cn1nc(-c2ccc(Oc3ccccc3)cc2)c2c(N)ncnc21`, the growth in the test with HCT-15 colon was 22.1%; in the test on HT29 colon it was 17.2%; in the test on SNB-75 CNS it was 104%; in the test with SNB-19 CNS it was 29.6%; with U251 CNS, 24.6%; with PC-3 prostate, 41.2%. The growth in the test on SK-MEL-5 melanoma was -4.24% (active); with UACC-62 melanoma, -69.5% (active); in the test with LOX IMVI melanoma, 36.8%; in the test with SK-MEL-28 melanoma it was -35.8% (active); in the test on SK-MEL-2 melanoma, -34% (active); in the test with EKVX NSCLC, 18%. In addition, the growth in the test on SN12C renal is 24.6%; in the test on UO-31 renal, 17.7%; with TK-10 renal, 0.0625% (active); in the test on ACHN renal, 10%; in the test with CAKI-1 renal, 11.3%; with A498 renal, 92.8%. The growth is -16% (active) in the test with CCRF-CEM leukemia and -20.6% (active) with MOLT-4 leukemia.
